Test results as given in the supplement of paper PMC10849652.
The full data set covers some 8,800 targets. This sample favours those with a hit. About 0.5% of all pairs of compound and target were hits. Unmarked numbers belong to inactive results.

Columns and labels:
Assay in all cases: log2 fold change, soluble protein after heating vs DMSO (PISA); higher = thermal stabilisation; K562 lysate, 10 uM; active = over 0.2 and 3.5 SD of the protein, either way, in both replicates (recomputed)
[1] = compound: CCn1cc(-c2ccnc3[nH]c(-c4cccc(CN(C)C)c4)cc23)c(-c2ccc(NC(=O)N(C)C)cc2)n1
Procedure, shortened: (§1)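 K562 pellets were dounce-homogenised in PBS pH 7.4 containing 1 mM MgCl2, and the crude extract, at 1 mg/mL protein, was exposed to 10 μM compound for 30 min. Aliquots were heated for 3 min across 48°C-58°C, pooled, brought to 0.5% NP-40 at 4°C and spun at 21,000xg for 90 min, with the supernatant taken as soluble protein. TMTpro 16plex LC-MS/MS with equalised channel sums quantified that protein. Values are log-two fold changes in thermal stability relative to solvent controls, taken from duplicates.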

[2] = compound: CN1CCC(CNc2ccc3ncc(-c4cccc(OC(F)(F)F)c4)n3n2)CC1
Procedure, shortened: as §1

alvocidib = compound: CN1CC[C@H](c2c(O)cc(O)c3c(=O)cc(-c4ccccc4Cl)oc23)[C@H](O)C1 [alvocidib]
Procedure, shortened: as §1

[3] = compound: CNC(=O)C1=CC=CC=C1NC2=NC(=NC=C2Cl)NC3=C(C=C(C=C3)N4CCOCC4)OC
Procedure, shortened: as §1

alisertib = compound: COc1cc(Nc2ncc3c(n2)-c2ccc(Cl)cc2C(c2c(F)cccc2OC)=NC3)ccc1C(=O)O [alisertib]
Procedure, shortened: as §1

gefitinib = compound: COc1cc2ncnc(Nc3ccc(F)c(Cl)c3)c2cc1OCCCN1CCOCC1 [gefitinib]
Procedure, shortened: as §1

[4] = compound: CCn1c(C(=O)N(C2CC2)C2CC2)cc2c3c(ncn3C)c(Nc3cc(C)n(C)n3)nc21
Procedure, shortened: as §1

saracatinib = compound: CN1CCN(CCOc2cc(OC3CCOCC3)c3c(Nc4c(Cl)ccc5c4OCO5)ncnc3c2)CC1 [saracatinib]
Procedure, shortened: as §1

sotrastaurin = compound: CN1CCN(c2nc(C3=C(c4c[nH]c5ccccc45)C(=O)NC3=O)c3ccccc3n2)CC1 [sotrastaurin]
Procedure, shortened: as §1

Tubastatin A = compound: CN1CCc2c(c3ccccc3n2Cc2ccc(C(=O)NO)cc2)C1 [Tubastatin A]
Procedure, shortened: as §1

[5] = compound: CNc1nc(-c2ccc3c(N)n[nH]c3c2)cc(N2C[C@@H](C(=O)NC3CCCCC3)CC[C@H]2C)n1
Procedure, shortened: as §1

vemurafenib = compound: CCCS(=O)(=O)Nc1ccc(F)c(C(=O)c2c[nH]c3ncc(-c4ccc(Cl)cc4)cc23)c1F [vemurafenib]
Procedure, shortened: as §1

[6] = compound: CCCS(=O)(=O)Nc1ccc(F)c(C(=O)c2c[nH]c3ncc(Cl)cc23)c1F
Procedure, shortened: as §1

[7] = compound: CC[C@@H]1C(=O)N(C)c2cnc(Nc3ccc(C(=O)NC4CCN(C)CC4)cc3OC)nc2N1C1CCCC1
Procedure, shortened: as §1

volasertib = compound: CC[C@@H]1C(=O)N(C)c2cnc(Nc3ccc(C(=O)N[C@H]4CC[C@H](N5CCN(CC6CC6)CC5)CC4)cc3OC)nc2N1C(C)C [volasertib]
Procedure, shortened: as §1

defactinib = compound: CNC(=O)c1ccc(Nc2ncc(C(F)(F)F)c(NCc3nccnc3N(C)S(C)(=O)=O)n2)cc1 [defactinib]
Procedure, shortened: as §1

encorafenib = compound: COC(=O)N[C@@H](C)CNc1nccc(-c2cn(C(C)C)nc2-c2cc(Cl)cc(NS(C)(=O)=O)c2F)n1 [encorafenib]
Procedure, shortened: as §1

[8] = compound: COC(=O)[C@H](CCSC)NC(=O)C1=C(C=C(C=C1)NC[C@H](CS)N)C2=CC=CC=C2
Procedure, shortened: as §1

[9] = compound: COc1cc2nc(-c3cc(F)ccc3O)nc(N[C@@H]3CNC[C@H]3C(C)(C)O)c2cc1OC
Procedure, shortened: as §1

barasertib = compound: CCN(CCCOc1ccc2c(Nc3cc(CC(=O)Nc4cccc(F)c4)[nH]n3)ncnc2c1)CCOP(=O)(O)O [barasertib]
Procedure, shortened: as §1

UniProt Q8IUH5, sequence (Q8IUH5 whole entry, looked up): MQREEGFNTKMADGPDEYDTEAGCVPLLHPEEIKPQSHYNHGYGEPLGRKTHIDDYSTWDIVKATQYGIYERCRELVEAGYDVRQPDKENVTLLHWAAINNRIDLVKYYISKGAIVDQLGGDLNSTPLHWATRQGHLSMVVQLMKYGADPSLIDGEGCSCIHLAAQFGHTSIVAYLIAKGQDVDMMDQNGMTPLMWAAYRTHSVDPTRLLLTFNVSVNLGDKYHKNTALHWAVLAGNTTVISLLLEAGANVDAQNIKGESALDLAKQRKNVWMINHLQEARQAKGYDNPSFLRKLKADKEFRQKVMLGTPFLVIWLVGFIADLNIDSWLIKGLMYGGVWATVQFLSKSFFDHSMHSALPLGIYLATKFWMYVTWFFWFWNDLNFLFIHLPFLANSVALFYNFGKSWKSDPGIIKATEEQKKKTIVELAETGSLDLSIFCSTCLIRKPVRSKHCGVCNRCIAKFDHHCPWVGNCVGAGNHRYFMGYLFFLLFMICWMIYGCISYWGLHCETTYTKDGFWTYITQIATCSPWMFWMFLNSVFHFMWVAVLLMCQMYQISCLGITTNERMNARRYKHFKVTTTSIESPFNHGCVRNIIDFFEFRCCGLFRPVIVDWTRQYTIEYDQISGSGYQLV
UniProt Q9H582, sequence (Q9H582 whole entry, looked up): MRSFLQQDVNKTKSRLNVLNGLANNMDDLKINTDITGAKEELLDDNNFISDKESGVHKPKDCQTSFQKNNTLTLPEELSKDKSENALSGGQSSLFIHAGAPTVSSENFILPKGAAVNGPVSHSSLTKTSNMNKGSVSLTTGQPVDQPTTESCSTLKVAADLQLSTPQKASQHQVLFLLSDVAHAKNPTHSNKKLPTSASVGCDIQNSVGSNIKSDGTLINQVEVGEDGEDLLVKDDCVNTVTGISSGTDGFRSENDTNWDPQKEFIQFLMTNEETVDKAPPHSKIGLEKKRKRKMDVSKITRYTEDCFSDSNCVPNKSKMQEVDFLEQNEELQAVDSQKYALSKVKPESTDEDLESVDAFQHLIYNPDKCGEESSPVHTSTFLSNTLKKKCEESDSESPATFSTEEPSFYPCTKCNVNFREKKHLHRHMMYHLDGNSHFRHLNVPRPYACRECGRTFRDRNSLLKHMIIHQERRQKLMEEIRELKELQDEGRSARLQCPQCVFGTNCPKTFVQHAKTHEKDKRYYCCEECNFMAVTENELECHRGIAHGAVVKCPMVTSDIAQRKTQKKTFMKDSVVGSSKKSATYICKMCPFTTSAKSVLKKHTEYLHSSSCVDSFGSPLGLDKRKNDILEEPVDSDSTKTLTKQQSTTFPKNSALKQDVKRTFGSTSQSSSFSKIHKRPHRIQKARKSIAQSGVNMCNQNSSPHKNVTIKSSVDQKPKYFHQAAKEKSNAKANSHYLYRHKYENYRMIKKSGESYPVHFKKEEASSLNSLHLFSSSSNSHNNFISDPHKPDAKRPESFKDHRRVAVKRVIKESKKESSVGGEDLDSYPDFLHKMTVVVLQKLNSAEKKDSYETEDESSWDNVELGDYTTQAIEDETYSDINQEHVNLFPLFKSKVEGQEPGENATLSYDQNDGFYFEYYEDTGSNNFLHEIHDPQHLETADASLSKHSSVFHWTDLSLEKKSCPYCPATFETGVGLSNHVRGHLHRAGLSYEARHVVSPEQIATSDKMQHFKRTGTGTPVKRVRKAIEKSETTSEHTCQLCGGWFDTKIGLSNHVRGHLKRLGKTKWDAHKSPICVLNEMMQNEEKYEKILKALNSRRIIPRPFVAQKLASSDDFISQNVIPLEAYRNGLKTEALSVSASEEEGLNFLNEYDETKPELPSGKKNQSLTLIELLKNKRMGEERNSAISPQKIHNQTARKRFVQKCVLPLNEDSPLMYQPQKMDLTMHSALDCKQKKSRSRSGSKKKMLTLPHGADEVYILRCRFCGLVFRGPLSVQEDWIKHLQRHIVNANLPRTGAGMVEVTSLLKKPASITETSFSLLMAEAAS
UniProt Q5MNZ9, sequence (Q5MNZ9 whole entry, looked up): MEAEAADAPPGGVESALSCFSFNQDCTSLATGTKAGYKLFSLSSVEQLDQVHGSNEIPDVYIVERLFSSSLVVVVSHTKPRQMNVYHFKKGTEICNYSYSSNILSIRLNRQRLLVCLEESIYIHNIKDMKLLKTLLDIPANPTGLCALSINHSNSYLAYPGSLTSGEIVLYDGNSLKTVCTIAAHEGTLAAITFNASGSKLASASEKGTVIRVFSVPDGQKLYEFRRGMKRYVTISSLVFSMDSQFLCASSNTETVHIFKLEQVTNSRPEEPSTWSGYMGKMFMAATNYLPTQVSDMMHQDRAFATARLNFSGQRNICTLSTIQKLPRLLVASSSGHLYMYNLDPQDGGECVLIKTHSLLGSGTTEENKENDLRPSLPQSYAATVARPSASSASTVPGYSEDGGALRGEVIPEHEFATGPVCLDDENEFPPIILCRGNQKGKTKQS
UniProt Q9Y2X9, sequence (Q9Y2X9 whole entry, looked up): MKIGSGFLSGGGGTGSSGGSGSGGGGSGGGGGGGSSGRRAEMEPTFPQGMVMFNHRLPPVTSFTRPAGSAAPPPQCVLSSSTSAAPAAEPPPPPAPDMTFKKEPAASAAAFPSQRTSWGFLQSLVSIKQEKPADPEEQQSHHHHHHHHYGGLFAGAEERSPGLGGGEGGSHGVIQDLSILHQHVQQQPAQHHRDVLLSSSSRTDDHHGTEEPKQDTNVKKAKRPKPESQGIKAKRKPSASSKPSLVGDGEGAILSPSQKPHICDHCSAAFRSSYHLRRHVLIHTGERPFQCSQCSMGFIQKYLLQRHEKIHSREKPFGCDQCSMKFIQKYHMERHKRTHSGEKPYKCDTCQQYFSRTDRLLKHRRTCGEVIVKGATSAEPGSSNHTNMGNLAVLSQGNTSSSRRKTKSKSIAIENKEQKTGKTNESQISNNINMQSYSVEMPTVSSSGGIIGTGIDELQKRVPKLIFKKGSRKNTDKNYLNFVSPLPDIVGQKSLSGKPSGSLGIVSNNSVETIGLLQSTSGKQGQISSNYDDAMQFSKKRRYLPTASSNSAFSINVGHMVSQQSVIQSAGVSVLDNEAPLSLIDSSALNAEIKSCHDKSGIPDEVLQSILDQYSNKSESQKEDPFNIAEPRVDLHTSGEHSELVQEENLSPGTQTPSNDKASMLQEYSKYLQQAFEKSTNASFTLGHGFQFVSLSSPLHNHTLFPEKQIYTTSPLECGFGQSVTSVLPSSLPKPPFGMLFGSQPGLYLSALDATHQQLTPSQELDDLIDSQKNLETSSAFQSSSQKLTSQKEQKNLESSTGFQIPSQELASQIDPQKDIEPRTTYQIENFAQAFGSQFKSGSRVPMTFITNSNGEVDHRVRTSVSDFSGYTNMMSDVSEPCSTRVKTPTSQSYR

Row | Target | log2 fold change [1] | log2 fold change [2] | log2 fold change (alvocidib) | log2 fold change [3] | log2 fold change (alisertib) | log2 fold change (gefitinib) | log2 fold change [4] | log2 fold change (saracatinib) | log2 fold change (sotrastaurin) | log2 fold change (Tubastatin A) | log2 fold change [5] | log2 fold change (vemurafenib) | log2 fold change [6] | log2 fold change [7] | log2 fold change (volasertib) | log2 fold change (defactinib) | log2 fold change (encorafenib) | log2 fold change [8] | log2 fold change [9] | log2 fold change (barasertib)
1 | UNC13A (UniProt Q9UPW8) | -1.79 (active) | 0.531 | -0.643 | -0.11 | -0.067 | -0.076 |  |  |  |  |  |  |  |  |  |  |  |  |  | 
2 | ZNF281 (UniProt Q9Y2X9) |  |  |  | 0.025 |  |  | 0.011 | -0.069 | 0.028 | -0.16 | 0.095 |  |  |  |  |  |  |  |  | 
3 | ZDHHC17 (UniProt Q8IUH5) | -0.346 | 0.141 | -0.44 |  | 0.037 | 0.24 | 0.166 | 0.205 | 0.117 | 0.074 | -0.04 | 0.058 | 0.047 | 0.077 | -0.071 | -0.053 | -0.044 | 0.183 | -0.032 | 
4 | ZNF644 (UniProt Q9H582) | -0.05 | -0.023 | 0.003 | -0.058 | -0.018 | -0.024 | -0.136 | -0.086 | 0.013 | -0.038 | -0.02 | 0.027 |  | 0.047 |  | 0.025 | 0.028 | -0.011 |  | 0.045
5 | WIPI1 (UniProt Q5MNZ9) | -0.079 | 0.022 | -0.046 | 0.036 | -0.189 | -0.017 | -0.043 | 0.025 | -0.074 | 0.013 | 0.099 |  | 0.044 | 0.119 | -0.014 |  | -0.009 | 0.029 | 0.008 | 0.04
6 | ZNF652 (UniProt Q9Y2D9) |  |  |  |  |  |  |  |  | -0.034 |  |  |  |  |  |  |  |  |  |  | 
